Experimental findings from PubChem BioAssay (Tox21) are described below.

Records with an inconclusive call do not appear. Where a call stands in place of a potency, no number is given. Values without a mark were called inactive. Active and inactive are the calls of the source. Unless noted, calls follow the shape of the full dose curve.

Sequence of Retinoic acid receptor RXR-alpha (Homo sapiens) (P19793 whole entry, looked up): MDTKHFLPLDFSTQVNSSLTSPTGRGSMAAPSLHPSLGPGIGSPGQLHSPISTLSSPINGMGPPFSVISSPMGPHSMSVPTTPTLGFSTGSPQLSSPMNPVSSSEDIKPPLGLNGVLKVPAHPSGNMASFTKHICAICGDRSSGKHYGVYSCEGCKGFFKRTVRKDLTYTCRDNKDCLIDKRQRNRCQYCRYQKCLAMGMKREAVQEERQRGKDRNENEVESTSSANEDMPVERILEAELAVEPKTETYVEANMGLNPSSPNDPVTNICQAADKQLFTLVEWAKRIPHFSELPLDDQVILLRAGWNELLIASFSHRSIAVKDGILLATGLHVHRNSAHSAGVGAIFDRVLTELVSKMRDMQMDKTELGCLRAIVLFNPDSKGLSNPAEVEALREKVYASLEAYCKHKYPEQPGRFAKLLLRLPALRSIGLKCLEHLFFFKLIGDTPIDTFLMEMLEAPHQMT

For one test, the target named is Nuclear receptor ROR-gamma (Homo sapiens) (UniProt P51449). As to the kind of experiment: qHTS assay to identify small molecule antagonists of the retinoid-related orphan receptor gamma (ROR-gamma) signaling pathway (AID 1159521; active = well fitted inhibition curve with a large enough effect in the repeat runs; also: nearly all actives have a fitted effect of over 50% in size; also: potency is read from the fitted curve at half-maximal effect;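 as to activity change, negative = inhibition: CHO cells with doxycycline inducible ROR-gamma driving an RORE luciferase reporter; top concentration of the series differs between compounds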). The following applies: Tet-on RORgamma CHO cells, RORE-luciferase, 16 h; series mostly up to 92.4 µM. In short, it runs like this:
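Screening format: cell-based luciferase reporter in CHO cells with doxycycline-inducible RORγ. Compound pre-exposure lasts 2 h, doxycycline is 1 uM final, induction runs 16 h at 37 C, and ONE-Glo luminescence is read.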
`C[C@]12CCC(=O)C=C1CC[C@@H]1[C@@H]2CC[C@@]2(C)[C@H]1CC[C@]2(O)C(=O)CO`: the Potency result is “inactive”.
On the same count and under the same terms, for `CC(C)=CCC[C@](C)(O)[C@@H]1CC=C(C)CC1` the value was “inactive”.
Still for that read-out and setting: for `OCc1c2ccccc2cc2ccccc12` the value was “inactive”; for `CCOc1ccccc1N`, 54.1 µM (active).
On the same count and under the same terms, for `C[C@]12C(=O)OC(=O)[C@H]1[C@H]1C=C[C@@H]2C1` the value was “inactive”.
As for `COC(=O)c1ccc2cc(C(=O)OC)ccc2c1`, the activity change, negative = inhibition was 0.445% [at 19 µM].
For `NC(Cc1ccc(F)cc1)C(=O)O` (stereo not given), the activity change, negative = inhibition was -13.5% [at 8.39 µM].
With `CC1=C2[C@H](/C=C(\C)C(=O)O)CC[C@@H](C)[C@H]2CC1`, the Potency result was “inactive”.
On the same count and under the same terms, as for `CC1=NN(c2cc(Cl)c(S(=O)(=O)O)cc2Cl)C(=O)C1N=Nc1ccc(S(=O)(=O)O)cc1` (stereo not given), the entry is “inactive”; as for `O=c1[nH]cnc2c1ncn2[C@@H]1O[C@H](CO)[C@@H](O)[C@H]1O`, “inactive”.
Same read-out and setting: for `Nc1ccc(Oc2ccc(N)c(N)c2)cc1` the value was “inactive”; for `NC/C=C/C(=O)O`, “inactive”; for `CCOC(=O)CS`, “inactive”.

Test system in the next test: not listed separately
Kind of test: qHTS assay to identify small molecule agonists of the AP-1 signaling pathway - cell viability counter screen (AID 1159525). Also: nearly all actives have a fitted effect of over 55% in size. The following applies: ME-180 (cervical carcinoma) AP-1-bla cells viability, ATP luminescence, 5 h; series mostly up to 76.8 µM. A digest of the protocol:
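AP-1-bla ME-180 cells in Opti-MEM with 0.5% dialyzed FBS, compound exposure 5 h at 37 C in 15-point titration. Viability read in the same wells as ATP content by CellTiter-Glo luminescence, normalised to tetra-n-octylammonium bromide and DMSO controls.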
For the molecule `O=C1Nc2ccc([N+](=O)[O-])cc2C1=O`, the call was inactive.
On the same count and under the same terms, for `O=C1CCN(c2ccccc2)N1` the value was “inactive”; for `C[C@@H](N)C(=O)O`, “inactive”; for `CCc1cc(Cl)c(OC)c(C(=O)NC[C@@H]2CCCN2CC)c1O`, “inactive”.
With `CC1(O)CSC(C)(O)CS1` (stereo not given), the molecule was called inactive.
On the same count and under the same terms, for `Cc1cc2nc(N)sc2cc1C` the value was “inactive”.
On the same count and under the same terms, as for `Cc1nc(N)nc(N)c1-c1ccc(Cl)c(Cl)c1`, the entry is “inactive”; as for `Cc1c(-c2ccccc2)oc2c(C(=O)OCCN3CCCCC3)cccc2c1=O`, “inactive”.
Still for that read-out and setting: as for `COc1ccc(Nc2ccc(OC)cc2)cc1`, the entry is “inactive”; as for `CCCCCCCCCCCCCCCCOP(=O)([O-])OCC[N+](C)(C)C`, “inactive”.
Consider `CCCCCCOc1ccc(N)cc1`, for which the result was inactive.
On the same count and under the same terms, as for `CC(C)c1ccccc1`, the entry is “inactive”.
On the same count and under the same terms, for `Cc1nc(-c2ccccn2)ncc1C(=O)Nn1cc(C)c2cc(F)ccc21` the value was “inactive”; for `CN1CCN(C2=Nc3cc(F)ccc3Cc3ccccc32)CC1`, “inactive”.
Same read-out and setting: as for `Cc1cccc(C)c1NC(=O)CN1CCCCCC1`, the entry is “inactive”.
For the molecule `O=C(CC(=O)C(F)(F)F)c1ccccc1`, the molecule was called inactive.
Still for that read-out and setting: as for `O=Cc1ccc(O)c(O)c1O`, the entry is “inactive”.
Same read-out and setting: as for `CC(C)C[C@H](NC(=O)OCC1c2ccccc2-c2ccccc21)C(=O)O`, the entry is “inactive”; as for `CCCCNc1ccc(C(=O)OCCN(CC)CC)cc1`, “inactive”; as for `CCCCCCCCCC#N`, “inactive”.
Same read-out and setting: as for `CN1CCC[C@@H]1Cc1c[nH]c2ccc(CCS(=O)(=O)c3ccccc3)cc12`, the entry is “inactive”.
`Cc1ccc(C(C)C)cc1O`: the call was inactive.
Still for that read-out and setting: as for `CC(=O)Oc1cc(C(C)C)c(OCCN(C)C)cc1C`, the entry is “inactive”; as for `CCCCCCCCc1ccc(S(=O)(=O)O)cc1`, “inactive”; as for `C[C@]12CCC(=O)C=C1CC[C@@H]1[C@@H]2CC[C@@]2(C)[C@H]1CC[C@]2(O)C(=O)CO`, “inactive”.
Take `CC(C)=CCC[C@](C)(O)[C@@H]1CC=C(C)CC1`: the result was inactive.
Still for that read-out and setting: for `OCc1c2ccccc2cc2ccccc12` the value was “inactive”; for `CCOc1ccccc1N`, “inactive”; for `C[C@]12C(=O)OC(=O)[C@H]1[C@H]1C=C[C@@H]2C1`, “inactive”.
In the case of `COC(=O)c1ccc2cc(C(=O)OC)ccc2c1`, the viability change, negative = cytotoxic is 2.85% [at 15.8 µM].
On the same count and under the same terms, as for `NC(Cc1ccc(F)cc1)C(=O)O` (stereo not given), the figure is -5.13% [at 6.97 µM].
Take `CC1=C2[C@H](/C=C(\C)C(=O)O)CC[C@@H](C)[C@H]2CC1`: the molecule was classed as inactive.
On the same count and under the same terms, for `CC1=NN(c2cc(Cl)c(S(=O)(=O)O)cc2Cl)C(=O)C1N=Nc1ccc(S(=O)(=O)O)cc1` (stereo not given) the value was “inactive”; for `O=c1[nH]cnc2c1ncn2[C@@H]1O[C@H](CO)[C@@H](O)[C@H]1O`, “inactive”.
Take `Nc1ccc(Oc2ccc(N)c(N)c2)cc1`: the outcome was inactive.
The same measure, in the same setting: for `CCOC(=O)CS` the value was “inactive”.

Another test has as its target Retinoic acid receptor RXR-alpha (Homo sapiens) (UniProt P19793). Kind of test: qHTS assay to identify small molecule agonists of the RXR signaling pathway (AID 1159527). Also: nearly all actives have a fitted effect of over 35% in size. Conditions: HEK293T RXRa-UAS-bla, beta-lactamase ratio, 16 h; series mostly up to 76.8 µM. A digest of the protocol: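 Fluorescence ratio readout (460 vs 530 nm) from GeneBLAzer RXR-alpha HEK 293T cells after 16 hr compound treatment; cells seeded 5 hr beforehand in low-serum, charcoal-stripped medium.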
In general terms: In qHTS, concentration-response curves come from the screen itself.
`O=C1Nc2ccc([N+](=O)[O-])cc2C1=O`: the Potency result was “inactive”.
Same read-out and setting: as for `O=C1CCN(c2ccccc2)N1`, the entry is “inactive”.
`C[C@@H](N)C(=O)O`: the Potency entry was “inactive”.
Same read-out and setting: for `Cc1cc2nc(N)sc2cc1C` the value was “inactive”; for `COc1ccc(Nc2ccc(OC)cc2)cc1`, “inactive”; for `CCCCCCCOC(=O)CCC`, “inactive”.
Still for that read-out and setting: for `CC(C)c1ccccc1` the value was “inactive”; for `CN1CCN(C2=Nc3cc(F)ccc3Cc3ccccc32)CC1`, “inactive”.
On the same count and under the same terms, for `Cc1cccc(C)c1NC(=O)CN1CCCCCC1` the value was “inactive”; for `CC(C)C[C@H](NC(=O)OCC1c2ccccc2-c2ccccc21)C(=O)O`, “inactive”; for `CCCCNc1ccc(C(=O)OCCN(CC)CC)cc1`, “inactive”.
Take `CN1CCC[C@@H]1Cc1c[nH]c2ccc(CCS(=O)(=O)c3ccccc3)cc12`: the Potency entry was “inactive”.
On to `Cc1ccc(C(C)C)cc1O`, for which the Potency result was “inactive”.
On to `CC(=O)Oc1cc(C(C)C)c(OCCN(C)C)cc1C`, for which the Potency entry is “inactive”.
Still for that read-out and setting: as for `CC(C)=CCC[C@](C)(O)[C@@H]1CC=C(C)CC1`, the entry is “inactive”; as for `OCc1c2ccccc2cc2ccccc12`, “inactive”.
As to `COC(=O)c1ccc2cc(C(=O)OC)ccc2c1`, the activation is 0.118% [at 15.8 µM].
In the case of `NC(Cc1ccc(F)cc1)C(=O)O` (stereo not given), the activation is 12.3% [at 6.98 µM].
With `CC1=NN(c2cc(Cl)c(S(=O)(=O)O)cc2Cl)C(=O)C1N=Nc1ccc(S(=O)(=O)O)cc1` (stereo not given), the Potency result is “inactive”.
Same read-out and setting: for `O=c1[nH]cnc2c1ncn2[C@@H]1O[C@H](CO)[C@@H](O)[C@H]1O` the value was “inactive”; for `NC/C=C/C(=O)O`, “inactive”.
